Bioassay records from PubChem BioAssay.
KB-3-1 cytotox = KB-3-1 parental cell cytotoxicity. Potency, µM (highest dose often 46.1 µM), usual class: cytotoxic. hit rate 1.4% among 400,000. KB-3-1 viability, CellTiter-Glo ATP luminescence, 72 h; also: % is scaled to controls: 0 for no effect and ±100 for the full control effect; nearly all actives have a fitted effect of over 60% in size
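Luminescent ATP read-out (CellTiter-Glo) measures survival of drug-naive KB-3-1 cells after 72 h compound exposure at 37 °C. Titration series was screened from lowest to highest concentration, with DMSO vehicle plates as background controls.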
MCF10A rerep = induces DNA re-replication in MCF 10a normal breast cells | MCF 10A DNA re-replication, Hoechst nuclear intensity, 48 h | Potency, µM (top dose mostly 46.1 µM), inactives show at the top dose activity, positive = re-replication, usual class: activators | hit rate 2.9% among 350,000; also: % of control where 0% means no effect; nearly all actives have a fitted effect of over 50% in size
SW480 rereplic = DNA re-replication induction in SW480 cells; hit rate 1.8% among 340,000; Potency, µM (titrated, usually from 46.1 µM), without a hit: at the highest dose re-replication activation, usual class: activators; SW480 DNA re-replication, Hoechst DNA content imaging, 48 h; also: % of control where 0% means no effect; nearly all actives have a fitted effect of over 55% in size
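Per well, 250 cells were exposed to pinned compound for 48 hr. Nuclear DNA was visualised with Hoechst (40 min, 37 C) and total object intensity recorded by fluorescence scanning.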
RORg inh = inhibitors of mouse ROR gamma transcriptional activity; P51450; Drosophila S2 Gal4-RORgamma UAS-luciferase reporter, 20 h; Potency, µM (doses to about 53.6 µM), for inactives: at the top dose activity change, negative = inhibition, hits mostly inhibitors; hit rate 5.4% among 310,000; also: % is scaled to controls: 0 for no effect and ±100 for the full control effect; nearly all actives have a fitted effect of over 60% in size
Target sequence (P51450 whole entry, looked up, the tested form may be a part): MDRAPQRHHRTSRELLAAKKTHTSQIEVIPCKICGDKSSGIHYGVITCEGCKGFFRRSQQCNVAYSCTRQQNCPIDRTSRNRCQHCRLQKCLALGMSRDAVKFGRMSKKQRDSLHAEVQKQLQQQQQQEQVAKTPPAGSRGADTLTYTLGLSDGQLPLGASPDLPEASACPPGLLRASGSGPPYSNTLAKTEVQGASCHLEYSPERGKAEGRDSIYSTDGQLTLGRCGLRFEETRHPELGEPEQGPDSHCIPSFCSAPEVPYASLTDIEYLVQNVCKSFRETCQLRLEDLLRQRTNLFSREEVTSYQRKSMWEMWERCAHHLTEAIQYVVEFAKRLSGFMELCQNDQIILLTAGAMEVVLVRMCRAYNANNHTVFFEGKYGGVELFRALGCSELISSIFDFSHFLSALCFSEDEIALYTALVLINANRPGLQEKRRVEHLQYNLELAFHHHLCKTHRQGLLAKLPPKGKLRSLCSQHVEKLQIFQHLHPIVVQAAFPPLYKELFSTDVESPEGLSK
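Drosophila S2 cells stably expressing Gal4-DBD/mouse RORγ fusion under metallothionein promoter plus UAS-luciferase; compound 1 h, then 700 uM CuSO4 induction for 20 h at ambient temperature; inhibition read as reduced luminescence.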
Gal4-VP16 FLuc = Gal4-VP16 reporter inhibition counter-screen; Drosophila S2 Gal4-VP16 UAS-luciferase, luminescence, 20 h; hit rate 3.5% among 310,000; Potency, µM (series often up to 53.6 µM), inactives show at the top dose activity, negative = inhibition, hits mostly inhibitors;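 also: Gal4-VP16 expression switched on by copper sulfate through the metallothionein promoter; % is scaled to controls: 0 for no effect and ±100 for the full control effect; nearly all actives have a fitted effect of over 50% in size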
KB-V1 cytotox = kills drug-selected multidrug resistant KB-V1 cells; KB-V1 MDR cells viability, CellTiter-Glo, 72 h; Potency, µM (top dose mostly 46.1 µM), most hits filed as cytotoxic; hit rate 3.4% among 400,000; also: % is scaled to controls: 0 for no effect and ±100 for the full control effect; nearly all actives have a fitted effect of over 60% in size
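Cytotoxicity via CellTiter-Glo luminescence after 72 h compound exposure at 37 degrees C. Cells: drug-selected KB-V1 line, DMEM phenol-red free plus 10% FBS. Compounds tested at multiple concentrations; normalized data fitted to concentration-effect curves.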
An asterisk follows results filed as active; i = inactive; ? = inconclusive; / = no result given; [ ] = another dose, or the depositor's remark. Compounds with a hit are over-represented: about 10% of the library has one in this group of screens. Calls follow the shape of the dose curve; as a rule, active = well fitted curve in the direction sought with a large enough effect; inconclusive = small, poorly fitted or top-dose-only effect, or another doubt; inactive = no such curve, though single readings can be large; an effect the other way counts as inactive or inconclusive. Potency is read from the fitted curve at half-maximal effect.

SMILES	KB-3-1 cytotox	MCF10A rerep	SW480 rereplic	RORg inh	Gal4-VP16 FLuc	KB-V1 cytotox
O=C(Nc1nc2cc3c(cc2s1)OCCO3)c1ccco1	?	?	?	2.51µM*	6.31µM*	11.6µM*
Clc1ccc(C2Nc3ccccc3-n3cccc32)cc1 (stereo unspecified)	i	16.4µM*	?	-9.8%	-7.3%	i
NC(=S)N=Nc1c(O)[nH]c2ccc(F)cc12	i	-1.2%	-6.7%	4.47µM*	?	?
COc1ccc(CNC(=O)c2ccc3c(c2)N(Cc2c(F)cccc2Cl)C(=O)CS3)cc1	i	/	/	/	/	i
CC(=O)Nc1nonc1-c1nnc(SCC(=O)Nc2cccc(F)c2)n1-c1ccccc1	i	/	/	/	/	i
CCOc1ccc(NC(=S)N2CCN(C/C=C/c3ccccc3)CC2)cc1	i	18.3%	-5.1%	14.1µM*	?	i
COC(=O)c1c(NC(=O)Cc2ccccc2)sc(C)c1C	i	28.2%	1.2%	14.9%	14.7%	i
CCN(CC)c1ccc(-c2nn3c(-c4n[nH]c5c4CCC5)nnc3s2)cc1	?	1.46µM*	1.84µM*	-23.5%	2.8%	?
COC(=O)c1c(C)n(-c2ccccc2)c2ccc(O)cc12	?	?	?	-21.4%	6.0%	20.6µM*
CCOc1ccccc1N(CC(=O)N1CCCCCC1)S(C)(=O)=O	i	2.2%	-3.2%	9.1%	-7.5%	i
C=CCOC(=O)C(C(C)=O)C(NC(=O)OC)c1cccs1 (stereo unspecified)	/	/	/	11.3%[10 µM]	-7.9%[10 µM]	/
CN(C)c1ncc2nc(-c3ccccc3)c(=O)n(Cc3cccs3)c2n1	/	/	/	-12.7%	-4.3%	/
Nc1nonc1-n1nnc(C(=O)N/N=C/c2ccccn2)c1-c1ccccc1	i	14.9%	94.2%	/	/	i
CCN1CCN(Cc2ccc(NC(=O)c3ccc(C)c(NC(=O)C(=O)c4c[nH]c5ccccc45)c3)cc2C(F)(F)F)CC1	?	23.1µM*	?	12.6µM*	?	?
Cc1cccc(NC(=O)c2ccc(S(=O)(=O)NCc3cccnc3)cc2)c1	?	-1.2%	-3.7%	24.9%	6.4%	20.6µM*
CC(C)Nc1ccc(-c2nc(-c3ccccn3)no2)cc1[N+](=O)[O-]	i	/	/	/	/	i
COc1ccccc1NC(=O)C1=C(C)Nc2nc(SCc3cc(C)ccc3C)nn2C1c1ccccc1 (stereo unspecified)	i	/	/	/	/	i
CCCCCN(C(=O)NC(=O)Nc1nncs1)S(C)(=O)=O	i	-6.9%	-15.6%	11.2µM*	-0.8%	i
O=c1cc(O)c(Cl)c[nH]1	/	1.0%	1.4%	-1.7%	10.0%	/
Cc1ccc(CN(C(=O)COc2ccc(C(C)C)cc2)C2CCS(=O)(=O)C2)o1 (stereo unspecified)	i	/	/	/	/	i
Oc1ccc(/C=N/Nc2ncc(Br)cn2)c(O)c1	?	?	?	?	?	i
O=C(Nc1ccc(F)cc1)c1sccc1SCc1cccc(C(F)(F)F)c1	i	?	-0.1%	?	-6.1%[0.365 µM]	?
COc1cc(C(=O)NC(=S)Nc2ccc3[nH]c(=O)[nH]c3c2)cc(OC)c1OC	i	12.4%	-20.7%	-22.1%	5.1%	?
CC1(c2ccc(OC(F)F)cc2)NC(=O)N(/N=C/c2c(O)ccc3ccccc23)C1=O (stereo unspecified)	i	?	-0.7%	?	14.1µM*	i
COc1cc(NC(=S)NN2CCOCC2)cc(OC)c1	i	-6.1%	-9.7%	/	/	?
C/C(CC(=O)Nc1ccc(Cl)cc1C(F)(F)F)=N\NC(N)=S	i	?	?	12.6µM*	?	i
